Results from PubChem BioAssay (Tox21).
Values joined by “and” are separate entries in the source; they are usually repeats but may differ in a detail not shown here. Equal values may be shown once. Records with an inconclusive call do not appear. Where a call stands in place of a potency, no number is given. Some structures have more than one record in an assay (separate samples or runs), and their calls can disagree. Active and inactive are the calls of the source. Unless noted, the call rests on the fitted dose curve; in most records, active means well fitted curve in the direction sought with a large enough effect in the repeat runs; inconclusive means weak or mixed curves; inactive means no such curve, though single readings can be large; an effect the other way counts as inactive or inconclusive.

Tests used:
[1] = qHTS assay for small molecule agonists of the p53 signaling pathway (AID 651631; calls by dose curve; further: nearly all actives have a fitted effect of over 15% in size; further: potency means the concentration at half of the fitted maximal effect)
In short: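 Readout was fluorescence from the LiveBLAzer FRET substrate, applied for 2 h at room temperature after 16 h compound exposure at 37 °C. Cells were the p53RE-bla HCT-116 line, with beta-lactamase driven by p53 response elements.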

[2] = qHTS assay for small molecules that induce genotoxicity in human embryonic kidney cells expressing luciferase-tagged ATAD5 (AID 651632); further: nearly all actives have a fitted effect of over 15% in size; further: potency means the concentration at half of the fitted maximal effect
In short: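 Genotoxicity read-out via ATAD5-luciferase: HEK293T cells, 16 hr compound incubation at 37C, Amplite detection.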

[3] = qHTS assay for small molecule agonists of the p53 signaling pathway - cell viability (AID 651633; calls by dose curve; further: nearly all actives have a fitted effect of over 30% in size; further: potency means the concentration at half of the fitted maximal effect)
In short: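 p53RE-bla cells, seeded at 4,000 per well and rested 5 h at 37 C/5% CO2, received compounds in DMSO for 16 h at 37 C. CellTiter-Glo was then added, and luminescence was read after 30 min at room temperature to gauge cytotoxicity.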

[4] = qHTS assay for small molecules that induce genotoxicity in human embryonic kidney cells expressing luciferase-tagged ATAD5 - cell viability (AID 651634; calls by dose curve; further: nearly all actives have a fitted effect of over 25% in size; further: potency means the concentration at half of the fitted maximal effect)
In short: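 Live-cell protease activity (CellTiter-Fluor, fluorescence) indicates viability. HEK293T cells with luciferase-tagged ATAD5; 15.5 hr compound treatment at 37C.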

[5] = qHTS assay for small molecule disruptors of the mitochondrial membrane potential - cell viability (AID 720634; calls by dose curve; further: nearly all actives have a fitted effect of over 20% in size; further: potency means the concentration at half of the fitted maximal effect)
In short: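 Human hepatoma HepG2 cells were treated for 1 hr with test chemicals, then given m-MPI dye and CellTiter-Glo. Cell viability reflects luminescence proportional to cellular ATP.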

[6] = qHTS assay to test for compound auto fluorescence at 590 nm (red) in HepG2 cells (AID 720674)
In short: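 Rose Bengal sodium served as the red fluorophore standard. HepG2 monolayers (overnight attachment, MEM with 10% FBS) were exposed to test compounds for 1 hr at 37 C and read at Ex 540/Em 590 nm.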

[7] = qHTS assay to test for compound auto fluorescence at 460 nm (blue) in HEK293 cells (AID 720678); further: potency means the concentration at half of the fitted maximal effect
In short: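 Cells were seeded and left to adhere for 4-5 hr at 37C. Compounds were then pin-transferred. After an overnight incubation at 37C under 5% CO2, intrinsic fluorescence at 405/460 nm was measured and referenced to triamterene.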

[8] = qHTS assay to test for compound auto fluorescence at 590 nm (red) in HEK293 cells (AID 720679)
In short: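 Each well held 2,000 HEK293 cells in medium containing 10% dialyzed FBS. Following 4-5 hr attachment at 37C, 23 nL test compound or DMSO was added; plates sat overnight, and red fluorescence (540/590nm) was recorded.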

[9] = qHTS assay to test for compound auto fluorescence at 535 nm (green) in HEK293 cells (AID 720680)
[10] = qHTS assay to test for compound auto fluorescence at 460 nm (blue) in HEK293 cell free culture (AID 720681); further: potency means the concentration at half of the fitted maximal effect
In short: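 Test compounds were pinned into cell-free culture medium (DMEM with 10% FBS) and fluorescence was read directly at Ex/Em 405/460 nm. Signals were expressed as fluorescence equivalents of triamterene, with DMSO vehicle as control.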

[11] = qHTS assay to test for compound auto fluorescence at 535 nm (green) in HEK293 cell free culture (AID 720682)
In short: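 Compounds were pin-transferred into cell-free DMEM with 10% FBS, and green fluorescence was read at excitation 485 nm and emission 535 nm. Intensities were expressed as fluorescein-equivalent values.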

[12] = qHTS assay to test for compound auto fluorescence at 590 nm (red) in HEK293 cell free culture (AID 720683)
In short: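 Tox21 10K library compounds were pinned into cell-free DMEM with 10% FBS and fluorescence was read at excitation 540 nm. Activity is expressed as Rose Bengal sodium equivalency.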

[13] = qHTS assay to test for compound auto fluorescence at 590 nm (red) in HepG2 cell free culture (AID 720684)
In short: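 Measured in medium alone (MEM containing 10% FBS) following pintool addition of compound; emission at 590 nm with 540 nm excitation, referenced to Rose Bengal sodium.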

[14] = qHTS assay to test for compound auto fluorescence at 460 nm (blue) in HepG2 cell free culture (AID 720685); further: potency means the concentration at half of the fitted maximal effect
In short: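 Compound (23 nL) or DMSO pinned into cell-free MEM with 10% FBS; blue fluorescence read at 405/460 nm excitation/emission, expressed as auto-fluorescence equivalency to triamterene.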

[15] = qHTS assay to test for compound auto fluorescence at 535 nm (green) in HepG2 cell free culture (AID 720686)
[16] = qHTS assay to test for compound auto fluorescence at 460 nm (blue) in HepG2 cells (AID 720687); further: potency means the concentration at half of the fitted maximal effect
In short: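 Cells (2,000/well in MEM with 10% FBS) attached overnight at 37 C, then were exposed to compound or DMSO for 1 hr at 37 C, 5% CO2. Fluorescence read at Ex/Em 405/460 nm, expressed as triamterene-equivalent signal.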

[17] = biological target: Glucocorticoid receptor (Homo sapiens) (UniProt P04150); assay: qHTS assay to identify small molecule agonists of the glucocorticoid receptor (GR) signaling pathway (AID 720691; active means well fitted activation curve with a large enough effect in the signal ratio in the repeat runs, not every such curve was filed as active; the % refers to the signal ratio; further: potency means the concentration at half of the fitted maximal effect); conditions: GR-bla HeLa, beta-lactamase reporter ratio, 18 h; activation: at 62.4 µM (top of the series)
Sequence of Glucocorticoid receptor (Homo sapiens) (P04150 whole entry, looked up): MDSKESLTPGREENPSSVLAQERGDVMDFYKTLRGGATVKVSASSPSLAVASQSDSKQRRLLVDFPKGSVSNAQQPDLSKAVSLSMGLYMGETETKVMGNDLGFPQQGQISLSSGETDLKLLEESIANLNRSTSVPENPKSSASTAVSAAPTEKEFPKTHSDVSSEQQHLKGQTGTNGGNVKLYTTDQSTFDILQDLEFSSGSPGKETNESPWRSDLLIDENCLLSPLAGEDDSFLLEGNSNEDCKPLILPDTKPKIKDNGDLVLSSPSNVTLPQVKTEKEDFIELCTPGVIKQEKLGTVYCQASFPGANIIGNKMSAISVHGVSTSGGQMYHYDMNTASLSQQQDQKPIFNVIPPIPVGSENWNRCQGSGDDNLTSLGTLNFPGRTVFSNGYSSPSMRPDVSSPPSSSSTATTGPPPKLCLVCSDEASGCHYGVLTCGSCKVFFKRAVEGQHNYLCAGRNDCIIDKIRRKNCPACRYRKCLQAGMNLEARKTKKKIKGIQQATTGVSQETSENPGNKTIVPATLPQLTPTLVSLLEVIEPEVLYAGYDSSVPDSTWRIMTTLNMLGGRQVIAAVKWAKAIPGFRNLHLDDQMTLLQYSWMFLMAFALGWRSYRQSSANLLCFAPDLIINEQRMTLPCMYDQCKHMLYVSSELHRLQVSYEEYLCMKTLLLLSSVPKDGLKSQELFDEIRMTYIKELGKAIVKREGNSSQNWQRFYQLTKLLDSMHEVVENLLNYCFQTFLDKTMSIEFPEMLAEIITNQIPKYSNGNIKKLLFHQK
In short: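 Beta-lactamase reporter activity, read as fluorescence intensity, was measured in GR-bla HeLa cells exposed to compounds for 18 h at 37 C and then loaded with LiveBLAzer B/G FRET substrate for 2 h at room temperature.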

[18] = qHTS assay for small molecule disruptors of the mitochondrial membrane potential (AID 720635); further: potency means the concentration at half of the fitted maximal effect
In short: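 HepG2 cells (2,000/well) attached overnight at 37C, then took compound for 1 hr at 37C, 5% CO2. Mito-MPS dye was added for 30 min; fluorescence was read at 490/535 nm (monomers) and 540/590 nm (aggregates).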

[19] = qHTS assay to test for compound auto fluorescence at 535 nm (green) in HepG2 cells (AID 720675)
[20] = biological target: Glucocorticoid receptor (Homo sapiens) (UniProt P04150); assay: qHTS assay to identify small molecule antagonists of the glucocorticoid receptor (GR) signaling pathway (AID 720692; active means well fitted inhibition curve with a large enough effect in the signal ratio in the repeat runs, not every such curve was filed as active; the % refers to the signal ratio; further: potency means the concentration at half of the fitted maximal effect)
In short: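 Fluorescence from cleaved LiveBLAzer B/G FRET substrate reports GRE-driven beta-lactamase in HeLa cells; compounds are tested against 5 nM dexamethasone (final) over 18 h at 37 C, substrate incubation 2 h at room temperature.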
Tags describe the fitted curve by direction and shape or compound fluorescence and quenching.

Compound	Potency [1]	Potency [2]	Potency [3]	Potency [4]	Potency [5]	Potency [6]	Potency [7]	Potency [8]	outcome [9]	Potency [10]	outcome [11]	Potency [12]	Potency [13]	Potency [14]	Potency [15]	Potency [16]	Potency [17]	Potency [18]	Potency [19]	Potency [20]
NNC(=O)c1cccc(C(=O)NN)c1	inactive	inactive	inactive	inactive	inactive	inactive	inactive	inactive	inactive	inactive	inactive	inactive	inactive	inactive	inactive	inactive	inactive			
Cc1cc(N)c(S(=O)(=O)O)cc1Cl	inactive	inactive	inactive	inactive	inactive	inactive	inactive		inactive	inactive	inactive		inactive	inactive	inactive	inactive		inactive		
Clc1ccc2nsnc2c1NC1=NCCN1	inactive	inactive	inactive	inactive	inactive	inactive	inactive	inactive	inactive	inactive		inactive	inactive	inactive	inactive	inactive		inactive	inactive	inactive
COCCCC/C(=N\OCCN)c1ccc(C(F)(F)F)cc1	inactive	inactive	inactive	inactive	inactive	inactive		inactive	inactive	inactive	inactive	inactive	inactive		inactive	inactive	inactive		inactive	inactive
Cc1cccc2c1cc1ccc3cccc4ccc2c1c34	2.49 µM (active)	inactive	inactive	inactive	inactive	inactive	inactive	inactive	inactive	inactive	inactive	inactive	inactive		inactive	inactive	5.01 µM [fluorescent] (active)		inactive	
CCOC(=O)/C=C(C)/C=C/C=C(C)/C=C/c1c(C)cc(OC)c(C)c1C	21.1 µM (active)	inactive	inactive	inactive	inactive	inactive	inactive	inactive	inactive	inactive	inactive	inactive	inactive	inactive	inactive	inactive			inactive	inactive
c1ccc(CSCc2ccccc2)cc1	inactive	inactive	inactive	inactive	inactive	inactive	inactive	inactive	inactive	inactive	inactive	inactive	inactive		inactive	inactive	inactive	43.1 µM (active)	inactive	
CC(C)=CCOc1ccc(/C=C/C(=O)c2ccc(OCC=C(C)C)cc2OCC(=O)O)cc1	13.3 µM (active)	inactive	10.6 µM (active)	inactive	inactive	inactive	inactive	inactive	inactive	inactive	inactive	inactive	inactive	inactive	inactive	inactive	inactive	23.7 µM (active)	inactive	7.56 µM (active)
O=C(O)c1c(Cl)cccc1Cl	inactive	inactive	inactive	inactive	inactive	inactive	inactive	inactive	inactive	inactive		inactive	inactive	inactive	inactive	inactive			inactive	
Oc1ccc(Cl)cc1Sc1cc(Cl)ccc1O	29.8 µM (active)	inactive	26.6 µM (active) and 54.4 µM (active)	19.3 µM (active)	9.44 µM (active) and 13.7 µM (active)	inactive	inactive	inactive	inactive	inactive	inactive	inactive	inactive	inactive	inactive	inactive		2.11 µM (active) and 1.53 µM (active)		
[O-][n+]1ccccc1SSc1cccc[n+]1[O-]	2.66 µM (active)	2.66 µM (active)	inactive	7.5 µM (active)	inactive	inactive	inactive	inactive	inactive	inactive	inactive	inactive	inactive	inactive	inactive	inactive		0.668 µM (active)	inactive	
O=c1cc(-c2ccc(O)cc2)oc2cc(O)cc(O)c12	15.6 µM (active) and 43.3 µM (active)	5.52 µM (active) and 4.86 µM (active)	inactive and 54.5 µM (active)		4.92 µM (active)	inactive	inactive	inactive	inactive	inactive	inactive	inactive	inactive	inactive		inactive	inactive	1.75 µM (active) and 1.37 µM (active)	inactive	27.9 µM (active) and 27.5 µM (active)
C=C(C)C(=O)OCC(O)COc1ccc(C(C)(C)c2ccc(OCC(O)COC(=O)C(=C)C)cc2)cc1 (centres undefined)	68.6 µM (active)	inactive	54.5 µM (active)	21.7 µM (active)		inactive	inactive	inactive	inactive	inactive	inactive	inactive	inactive	inactive		inactive		5.45 µM (active)	inactive	
O=c1c(-c2ccccc2)c1-c1ccccc1	18.8 µM (active)	inactive	13.3 µM (active)		inactive	inactive	inactive	inactive	inactive	inactive	inactive	inactive	inactive	inactive		inactive		23.7 µM (active)		23.9 µM (active)
O=c1[nH]cnc2nc[nH]c12	inactive		inactive	inactive	inactive	inactive	inactive	inactive	inactive	inactive	inactive	inactive	inactive	inactive		inactive		inactive	inactive	
O=C(NOCC1CC1)c1ccc(F)c(F)c1Nc1ccc(I)cc1Cl	11.9 µM (active)	inactive	23.7 µM (active)	inactive		inactive	inactive		inactive	inactive	inactive		inactive		inactive	inactive		8.41 µM (active)	inactive	10.7 µM (active)
CC(C)(C)c1ccc(C(=O)O)cc1	inactive	inactive	inactive	inactive		inactive	inactive	inactive	inactive	inactive	inactive	inactive	inactive	inactive		inactive	inactive		inactive	inactive
C=CC(=O)OCC(CO)(COCC(COC(=O)C=C)(COC(=O)C=C)COC(=O)C=C)COC(=O)C=C	67.8 µM (active)	2.4 µM (active)	2.7 µM (active)	7.6 µM (active)		inactive	inactive	inactive	inactive	inactive	inactive	inactive	inactive	inactive	inactive	inactive			inactive	
Oc1c(Cl)cc(Cl)c2cccnc12	2.37 µM (active)	13.3 µM (active)	2.98 µM (active)		inactive	inactive	inactive	inactive	inactive	inactive	inactive	inactive	inactive	inactive	inactive	inactive		10.6 µM (active)	inactive	
CCCCCCCCCCCCCCCS(=O)(=O)Oc1ccccc1	inactive	inactive	inactive	inactive		inactive	inactive	inactive	inactive	inactive	inactive	inactive	inactive	inactive		inactive	inactive		inactive	
N=C1C=CC(=C(c2ccc(N)cc2)c2ccc(N)cc2)C=C1	68.6 µM (active)	inactive		24.3 µM (active)		inactive	inactive	inactive		inactive	inactive		inactive	inactive	inactive	inactive		0.0611 µM (active)	inactive	
O=C(O)c1cc(O)c2c(c1)C(=O)c1cccc(O)c1C2=O	19.9 µM (active)	inactive	inactive		inactive	inactive	inactive	inactive		inactive	inactive		inactive	inactive	inactive	inactive	inactive	2.51 µM (active)	inactive	inactive
O=C1Cc2cc(CCN3CCN(c4nsc5ccccc45)CC3)c(Cl)cc2N1	inactive	inactive	inactive and 23.7 µM (active)		inactive	inactive	inactive	inactive	inactive	inactive	inactive	inactive	inactive		inactive	inactive	21.3 µM (active)	inactive	inactive	inactive
ON=C1CCCC1	inactive		inactive	inactive	inactive	inactive	inactive	inactive		inactive			inactive	inactive	inactive	inactive	inactive	inactive	inactive	
O=C(Nc1cccc(Cl)c1)OCC#CCCl	8.63 µM (active)	inactive	68.6 µM (active)	61.1 µM (active)		inactive	inactive	inactive	inactive	inactive	inactive	inactive	inactive		inactive	inactive		21.7 µM (active)	inactive	
N=C1N=C(N)c2ccccc21	24.3 µM (active)	21.7 µM (active)	21.7 µM (active)		inactive	inactive	inactive	inactive	inactive	inactive	inactive	inactive	inactive		inactive	inactive			inactive	
CC(=O)S[C@@H]1CC2=CC(=O)CC[C@]2(C)[C@H]2CC[C@@]3(C)[C@@H](CC[C@@]34CCC(=O)O4)[C@H]12	17.2 µM (active)		inactive	inactive	inactive	inactive	inactive		inactive	inactive	inactive	inactive	inactive	inactive	inactive	inactive			inactive	5.35 µM (active)
Nc1c2ccccc2nc2ccccc12	3.35 µM (active) and 1.91 µM (active)	inactive	inactive		inactive	inactive	11.2 µM [fluorescent] (active) and 31.6 µM [fluorescent] (active)			11.2 µM (active) and 15.8 µM (active)	inactive	inactive	inactive	14.1 µM [fluorescent] (active) and 15.8 µM [fluorescent] (active)	inactive	11.2 µM [fluorescent] (active) and 15.8 µM [fluorescent] (active)		11.9 µM (active) and 4.27 µM (active)	inactive	
